Experimental data taken from PubChem BioAssay AID696 (Sanford-Burnham Center for Chemical Genomics, 2007).
Hit rate of the full screen: of about 96,000 compounds, about 1,200 (1.2%) were called active. This excerpt belongs to a sample that is enriched for actives. Values without a mark were called inactive. Rule as the data show it: active = activation fold above about 2; inactive = the rest.

biological target: Alkaline phosphatase, placental type (Homo sapiens) (UniProt P05187); experiment: activation of human placental alkaline phosphatase – biochemical, luminescence, HTS (AID 696); conditions: purified PLAP enzyme, luminescent substrate read-out; at 20 µM; active compounds read high
Sequence (P05187 whole entry, looked up): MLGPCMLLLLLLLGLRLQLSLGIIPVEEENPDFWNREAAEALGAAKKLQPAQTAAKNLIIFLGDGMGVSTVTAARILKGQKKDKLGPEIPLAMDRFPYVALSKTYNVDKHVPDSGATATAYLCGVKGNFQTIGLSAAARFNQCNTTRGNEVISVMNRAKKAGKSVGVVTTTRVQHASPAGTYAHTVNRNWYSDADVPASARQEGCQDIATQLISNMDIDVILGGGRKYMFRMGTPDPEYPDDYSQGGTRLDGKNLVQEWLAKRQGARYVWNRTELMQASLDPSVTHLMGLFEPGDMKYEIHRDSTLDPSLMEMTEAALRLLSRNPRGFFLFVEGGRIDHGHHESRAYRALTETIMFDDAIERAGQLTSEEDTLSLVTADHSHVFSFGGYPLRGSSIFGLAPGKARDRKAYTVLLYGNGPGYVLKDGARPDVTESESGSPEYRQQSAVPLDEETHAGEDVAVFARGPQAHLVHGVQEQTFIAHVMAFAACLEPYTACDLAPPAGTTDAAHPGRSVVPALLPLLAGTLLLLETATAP

| SMILES | activation fold |
| --- | --- |
| COc1ccc(NC(=O)C(CC(C)C)NS(=O)(=O)c2ccc3c(c2)CCN3C(C)=O)cc1OC (stereo not drawn) | 0.8 |
| CC1CCN(C(NC(=O)c2ccco2)C(=O)c2ccccc2)CC1 (stereo not drawn) | 1.1 |
| CC/C(C)=N/Nc1nc2sc3c(c2c(=O)[nH]1)CC(C)(C)OC3 | 1.1 |
| Oc1c(C(c2ccco2)N2CCC3(CC2)OCCO3)sc2ncnn12 (stereo not drawn) | 1.7 |
| CCOc1ccccc1NC(=O)Nc1cc(OC)ccc1OC | 0.8 |
| CC(NC(=O)c1ccco1)C(=O)Nc1nc(-c2ccccn2)cs1 (stereo not drawn) | 2.4 (active) |
| N/C(=N\OC(=O)CCc1ccccc1)c1ccc(Cl)cc1 | 0.9 |
| O=C(NCc1ccco1)c1ccc(Cn2c(=O)c3sccc3n(Cc3ccc(F)cc3)c2=O)cc1 | 1.3 |
| CC(C)NS(=O)(=O)c1ccc(OCC(=O)Nc2ccc3c(c2)OCCO3)cc1 | 0.7 |
| Cc1[nH]n(-c2cccc(Cl)c2)c(=O)c1-c1ccc(Cl)cc1 | 1 |
| COc1ccc(C(=O)NCCc2ccc(S(N)(=O)=O)cc2)cc1OC | 1 |
| O=C(CSc1ncn[nH]1)Nc1ccnc2ccccc12 | 1.9 |
| CCc1c(C)nc2cc(C)[nH]n2c1=O | 0.9 |
| CCOC(=O)C1=C(CNC2CCCCC2)NC(=O)NC1c1cc(C)ccc1C (stereo not drawn) | 1.1 |
| CN1/C(=C\C(=O)c2oc3ccccc3c2N)C(C)(C)c2ccccc21 | 1 |
| N#C/C(=C(\O)CCl)c1nnc2n1CCCCC2 | 0.8 |
| Cc1cccc(NC(=O)CSc2nnc(CCCCCNC(=O)OC(C)(C)C)o2)c1C | 2.4 (active) |
| CC(=O)c1sc(NC(=O)c2ccc(C)cc2)nc1C | 1.2 |
| Nc1nc(SCc2ccccc2Cl)n[nH]1 | 1.5 |
| Cc1cccc(N(CC(=O)N=Nc2c(O)[nH]c3ccccc23)S(C)(=O)=O)c1C | 1.9 |
| CCc1ccccc1NC(=O)CSc1nnc([C@@H](NC(=O)OC(C)(C)C)C(C)C)o1 | 1.4 |
| Cc1[nH][nH]c(=O)c1N=Nc1ccccc1 | 1.1 |
| Cc1nn(C)cc1C(=O)NNC(=S)Nc1ccc(Cl)cc1 | 2.2 (active) |
| Cc1ccccc1NC(=O)c1ccccc1NS(=O)(=O)c1cccc2cccnc12 | 1.3 |
| CCc1ccc(N(CC)c2ncnc3nc[nH]c23)cc1 | 2 (active) |
| COc1ccccc1NS(=O)(=O)N(C)C | 0.8 |

| SMILES | activation fold |
| --- | --- |
| COc1ccc(C(C)=O)cc1CN1C(=O)NC2(CCCCC2C)C1=O (stereo not drawn) | 1 |
| CN1/C(=c2/s/c(=C3/C(=O)N(c4ccccc4)NC3=Nc3ccccc3)n(C)c2=O)C(C)(C)c2ccccc21 | 0.7 |
| CCCCCCCC(=O)NC(Nc1ccccc1OC)C(Cl)(Cl)Cl (stereo not drawn) | 0.9 |
| C=CCNC(=S)NNc1ncnc2sc3c(c12)CC(C)(C)OC3 | 2.2 (active) |
| O=C(COc1ccc(Br)cc1F)NC1CCN(Cc2ccccc2)CC1 | 1.7 |
| Cc1ccc(S(=O)(=O)Nc2nc(C)cc(-n3nc(C)cc3C)n2)cc1 | 1.4 |
| CCCOc1ccc(C2NC(=O)NC(c3ccccc3)=C2C(C)=O)cc1OCC (stereo not drawn) | 0.9 |
| Cc1cccc(NC(=O)CSc2nnc(-c3ccco3)o2)c1 | 2 (active) |
| COc1ccc(COC(=O)c2n[nH]c3ccccc23)cc1F | 1.4 |
| CN(C)S(=O)(=O)c1ccc(NC(=O)COC(=O)c2n[nH]c3ccccc23)cc1 | 1 |
| CC(C)(O)C(=O)NN(C(=O)c1ccccc1)c1cccc(Br)c1 | 0.9 |
| COc1c(F)c(F)c(C(=O)O)c(Nc2ccccc2C)c1F | 1 |
| Cc1ccc2[nH]c(=O)c(CN(CCCN(C)C)C(=O)Nc3cccc(Cl)c3)cc2c1 | 1.5 |
| COc1ccccc1Nc1nc(N)nc(CN(C)C2CCCCC2)n1 | 1.3 |
| CCCSc1nc2c(c(=O)[nH]c(=O)n2C)n1CCc1ccccc1 | 0.9 |
| c1ccc(CCc2nc(-c3ccncc3)no2)cc1 | 0.9 |
| O=C(COc1ccc(Cl)cc1)N1CCN(S(=O)(=O)c2ccc(Cl)cc2)CC1 | 1.1 |
| Cc1cc(C(=O)OC(C)C(=O)Nc2cccc(S(=O)(=O)N3CCOCC3)c2)c(C)o1 (stereo not drawn) | 1.7 |
| O=C(CSc1nnc(-c2ccco2)o1)NCC(=O)c1ccccc1 | 1.2 |
| Cc1ccc(-c2cnc(NC(=O)CCC(=O)N(C)Cc3ccccc3)n2C)cc1 | 1.5 |
| O=C(Nc1ccc(-n2ccnc2P(=O)(O)c2ccccc2)cc1)c1ccccc1Br | 2.1 (active) |
| O=C(CCCOc1ccccc1)NCc1ccco1 | 1.1 |
| CCOc1ccc2nc(N3CCCN(C(=O)Nc4ccccc4C)CC3)c(C#N)cc2c1 | 2 (active) |
| CN(C(=O)CSc1nnc(N)s1)c1c(N)n(Cc2ccccc2)c(=O)[nH]c1=O | 1.1 |
| Cc1c(C(=O)N2CCOCC2)[nH]c2ccc(OCc3ccccc3)cc12 | 2 (active) |
| CC1CCCN(C(C(=O)Nc2ccc(C(C)C)cc2)c2ccc3c(c2)OCO3)C1 (stereo not drawn) | 1.6 |

| SMILES | activation fold |
| --- | --- |
| c1ccc2c(C[n+]3csc4ccccc43)cccc2c1 | 1.1 |
| O=C(CCOc1ccccc1)NCc1ccccc1 | 0.8 |
| O=C(CN1C(=O)C2C3C=CC(C3)C2C1=O)Nc1nc(-c2ccccn2)cs1 (stereo not drawn) | 2.3 (active) |
| CC(=O)c1ccc(OCCN2CCOCC2)cc1 | 0.9 |
| O=C(CN1C(=O)C2C3C=CC(C3)C2C1=O)NCCc1ccccc1Cl (stereo not drawn) | 0.9 |
| COc1ccc(Cl)cc1NC(=O)CN(C)C(=O)CNC(=O)C12CC3CC(CC(C3)C1)C2 | 2 (active) |
| CCNC(=S)NNC(=O)Cc1ccccc1 | 1.3 |
| CC(C)(C)c1ccc(C(=O)CSc2ncn[nH]2)cc1 | 1.5 |
| O=C(/C=C/NNC(=O)c1cccc(Br)c1)c1ccccc1 | 2 (active) |
| Cc1[nH][nH]c(=O)c1C(c1ccc(-c2ccc(Cl)cc2)o1)c1c(C)[nH][nH]c1=O | 2.2 (active) |
| Cn1c(=O)[nH]c(=O)c2c1nc(N(CCO)Cc1ccccc1)n2Cc1ccccc1Cl | 0.8 |
| Cc1cc(N2CCN(S(=O)(=O)c3ccc(C)c(C)c3)CC2)c2ccccc2n1 | 2.1 (active) |
| Cc1ccc(-n2nc(N)c3c(=O)oc(N(C)C)nc32)cc1 | 1.1 |
| CCCCC(=O)N/N=C(\C)CC(=O)Nc1cc(Cl)ccc1OC | 0.9 |
| CCC(=O)Nc1ccc(C(=O)Nc2cc(C)on2)cc1 | 0.9 |
| COc1ccc(OC)c(NC(=O)CN2CCN(C(=O)c3ccco3)CC2)c1 | 1.2 |
| CC1CC(C)CN(C/C=C/c2ccccc2[N+](=O)[O-])C1 (stereo not drawn) | 1.2 |
| O=C(Nc1ncccn1)c1cccs1 | 0.9 |
| CSc1nc(-c2ccco2)nn1C(=O)CCc1ccccc1 | 1.1 |
| COC(=O)c1ccc(C(=O)Nc2cc(Cl)ccc2Cl)cc1NC(=O)c1ccccc1C | 1 |
| COCCn1c(C)cc(C2=NNC(=Nc3ccc(F)cc3)SC2)c1C | 1.2 |
| CCOC(=O)c1c(NC(=O)CCCN2CCOCC2)sc2c1CC(C)(C)OC2 | 1.5 |
| Cn1c(N)c(C(=O)COC(=O)C23CC4CC(CC(C4)C2)C3)c(=O)n(C)c1=O | 1.9 |
| COc1ccc(C(=O)CSc2n[nH]c(N)n2)cc1 | 1.5 |
| Cc1cc(C(=O)NCCCc2ccccc2)no1 | 0.9 |
| CCOC(=O)N1CCN(C(c2cccnc2)c2ccc3cccnc3c2O)CC1 (stereo not drawn) | 2.2 (active) |

| SMILES | activation fold |
| --- | --- |
| COc1ccc(C2CC(=O)n3c(nc4ccccc43)S2)cc1OC (stereo not drawn) | 1.1 |
| COc1ccc(C(C#N)N2N=C(C)CC2(C)C)cc1 (stereo not drawn) | 0.9 |
| COc1ccc(NC(=O)CN2CCN(S(=O)(=O)c3ccc(F)cc3)CC2)cc1Cl | 1.1 |
| CCCCNC(=S)NNC(=O)c1cc(C)on1 | 2 (active) |
| Cc1nonc1NC(=O)c1ccccc1Br | 1.2 |
| CCc1ccccc1NC(=O)CSc1nnc([C@@H](NC(=O)OC(C)(C)C)C(C)CC)o1 (stereo partly drawn) | 2 (active) |
| NC(=O)C1(N2CCCCC2)CCN(C(=S)Nc2ccc(Cl)cc2)CC1 | 0.9 |
| COc1ccccc1NC1=NC2(CCCC2)N=C(N)N1 | 0.8 |
| C=C(C)COc1ccc(-c2n[nH]c(C)c2-c2ccccc2OC)c(O)c1 | 1 |
| O=C(COC(=O)c1n[nH]c2ccccc12)NCc1ccccc1 | 2.2 (active) |
| O=C(COc1ccccc1)Nc1nonc1NC(=O)COc1ccccc1 | 0.9 |
| CCN1CCC(=NNC(=O)c2ccc(C)c([N+](=O)[O-])c2)CC1 | 1.3 |
| CCCc1nnc(NC(=O)c2cccs2)s1 | 0.9 |
| Cc1ccc(F)c(NC(=O)CCc2ccccc2)c1 | 0.9 |
| Cc1ccc(NC(=S)NC(NC(=O)Cc2cccc3ccccc23)C(Cl)(Cl)Cl)cc1 (stereo not drawn) | 0.6 |
| CCn1c(C)nc2cc(C(=O)NNS(=O)(=O)c3ccc(C)cc3C)ccc21 | 1 |
| O=C(COC(=O)c1ccc(Oc2ccccc2)cc1)Nc1nnc(-c2ccccc2)o1 | 2 (active) |
| Cc1nn(C)cc1/C=C1\CCC/C(=C\c2cn(C)nc2C)C1=O | 1.8 |
| CC(Oc1ccc2ccccc2c1)C(=O)NNC(=S)NC(=O)c1ccco1 (stereo not drawn) | 2.6 (active) |
| CNC(=O)CN1C(=O)c2ccccc2S1(=O)=O | 0.9 |
| CC1=NN(C(=O)c2ccccc2Br)C(O)(c2cccnc2)C1 (stereo not drawn) | 1.4 |
| CC(OC(=O)CN1C(=O)C2CCCCC2C1=O)C(=O)Nc1ncc(Cl)cc1Cl (stereo not drawn) | 0.9 |
| CCC(O)CNc1nc(-n2nc(C)cc2C)nc2sc3c(c12)CC(C)(C)OC3 (stereo not drawn) | 1 |
| O=C(Nc1ccccc1)c1cccnc1Nc1ccccc1 | 0.8 |
| COc1ccccc1CCNC(=O)c1cnccn1 | 1.2 |
